# ChEMBL document CHEMBL3988442, “University of Dundee, Small-Polar-MMV Screening Library” (2021)
# For some of these results: Potency and affinity values are given separately.
# Legend:
# Set-up in all cases: scale not given: direction of the effect not stated beside the values
# [1] = target: Protein translocase subunit SecA (Escherichia coli (strain K12)) (UniProt P10408); assay: Assay to Identify E. coli SecA ATPase Inhibitors; type: functional; conditions: 30 µM
# [2] = target: T1, Ubiquitin-activating enzyme e1, putative (Leishmania donovani (strain BPK282A1)) (UniProt E9BSI1); assay: Leishmania donovani Ubiquitin Activating Enzyme (LdE1); type: functional; conditions: 30 µM
# T1 sequence (whole entry): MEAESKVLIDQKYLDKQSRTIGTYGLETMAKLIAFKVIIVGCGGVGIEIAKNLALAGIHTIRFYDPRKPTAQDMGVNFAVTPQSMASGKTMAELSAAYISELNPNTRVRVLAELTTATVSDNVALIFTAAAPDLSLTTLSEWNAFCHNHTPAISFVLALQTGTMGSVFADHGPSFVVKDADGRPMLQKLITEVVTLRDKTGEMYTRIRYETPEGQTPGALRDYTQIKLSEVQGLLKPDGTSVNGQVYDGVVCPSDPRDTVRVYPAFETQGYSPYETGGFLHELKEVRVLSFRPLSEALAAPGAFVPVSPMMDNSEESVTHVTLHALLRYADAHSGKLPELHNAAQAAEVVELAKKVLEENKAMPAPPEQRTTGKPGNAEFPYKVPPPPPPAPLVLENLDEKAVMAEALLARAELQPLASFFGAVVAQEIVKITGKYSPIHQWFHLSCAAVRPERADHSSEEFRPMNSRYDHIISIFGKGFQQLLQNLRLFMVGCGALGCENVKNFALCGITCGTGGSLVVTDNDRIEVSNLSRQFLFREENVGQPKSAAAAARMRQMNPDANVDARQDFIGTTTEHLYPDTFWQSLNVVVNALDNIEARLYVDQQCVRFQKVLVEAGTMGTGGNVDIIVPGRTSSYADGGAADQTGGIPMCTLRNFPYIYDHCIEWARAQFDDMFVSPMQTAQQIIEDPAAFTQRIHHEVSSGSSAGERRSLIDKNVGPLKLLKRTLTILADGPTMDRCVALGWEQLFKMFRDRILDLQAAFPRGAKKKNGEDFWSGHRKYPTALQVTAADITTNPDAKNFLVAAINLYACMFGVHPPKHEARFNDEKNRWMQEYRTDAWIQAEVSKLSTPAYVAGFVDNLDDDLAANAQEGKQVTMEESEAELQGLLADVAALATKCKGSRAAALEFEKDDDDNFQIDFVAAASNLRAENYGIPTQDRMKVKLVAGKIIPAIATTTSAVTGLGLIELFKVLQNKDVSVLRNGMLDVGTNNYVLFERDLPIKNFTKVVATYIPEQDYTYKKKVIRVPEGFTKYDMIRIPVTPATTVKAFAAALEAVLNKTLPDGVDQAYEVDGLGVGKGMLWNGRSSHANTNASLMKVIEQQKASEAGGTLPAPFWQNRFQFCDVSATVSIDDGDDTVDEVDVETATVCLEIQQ
# [3] = target: AMP-activated protein kinase, AMPK (Homo sapiens) (UniProt P54646+O43741+P54619+Q9UGJ0+Q9Y478+Q13131+Q9UGI9); assay: AMP-dependent Kinase enzyme assay. An in vitro enzyme assay that detects ADP turnover that is directly proportional to AMPK activity. This uses naive AMPK that is activated during the assay with MK-8722; type: functional; conditions: 30 µM
# [4] = target: Sialic acid-binding Ig-like lectin 9 (Homo sapiens) (UniProt Q9Y336); assay: Hs-Siglec9 ALPHAscreen SOP 20170721; conditions: 10 µM
# Trypanosoma cruzi = assay: Trypanosoma cruzi phosphomannomutase and mannose-1-phosphate guanylyltransferase assay; type: functional; conditions: 10 µM
# [5] = target: T2, Arginase-2, mitochondrial (Homo sapiens) (UniProt P78540); assay: in vitro enzyme assay to detect the production of urea directly proportional to the activity of Arginase II; type: functional; conditions: 33.3 µM; note: in the data most compounds retested in dose-response had high values
# T2 sequence (whole entry): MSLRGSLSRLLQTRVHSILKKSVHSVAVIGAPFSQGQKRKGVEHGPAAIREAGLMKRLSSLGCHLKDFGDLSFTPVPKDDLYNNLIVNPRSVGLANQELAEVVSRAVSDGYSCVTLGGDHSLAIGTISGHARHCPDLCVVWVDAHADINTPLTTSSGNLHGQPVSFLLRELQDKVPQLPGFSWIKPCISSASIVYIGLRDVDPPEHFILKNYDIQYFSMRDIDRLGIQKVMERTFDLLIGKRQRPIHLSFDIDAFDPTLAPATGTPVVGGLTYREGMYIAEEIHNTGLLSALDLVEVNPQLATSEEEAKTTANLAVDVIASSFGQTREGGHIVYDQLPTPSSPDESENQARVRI
# [6] = target: T3, Proteasome subunit beta (Trypanosoma cruzi) (UniProt O96673); assay: Trypanosoma cruzi proteasome chymotrypsin-like activity (TcProtChymo) assay.; note: in the data most compounds retested in dose-response had high values; type: functional; conditions: 9.37 µM
# T3 sequence (whole entry): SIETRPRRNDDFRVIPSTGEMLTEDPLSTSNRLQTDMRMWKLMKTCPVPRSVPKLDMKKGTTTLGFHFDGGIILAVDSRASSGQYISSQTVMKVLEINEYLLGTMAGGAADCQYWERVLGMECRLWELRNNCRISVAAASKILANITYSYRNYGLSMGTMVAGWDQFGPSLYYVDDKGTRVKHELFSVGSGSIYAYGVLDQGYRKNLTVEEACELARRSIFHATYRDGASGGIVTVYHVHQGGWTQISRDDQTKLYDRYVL
# Homo sapiens = species: Homo sapiens; assay: To identify inhibition of the IFN signalling (Jak-Stat) pathway via expression of an eGFP reporter gene under the control of an IFN-stimulated response element (ISRE) containing MxA promoter.; type: functional; conditions: 30 µM
# [7] = target: T4, Tyrosyl-tRNA synthetase, putative (Trypanosoma cruzi (strain CL Brener)) (UniProt Q4DSP6); assay: Trypanosoma cruzi tyrosyl tRNA synthetase (TcYRS) _High Tyrosine SOP; type: functional; conditions: 30 µM; note: in the data most compounds retested in dose-response had high values
# T4 sequence (whole entry): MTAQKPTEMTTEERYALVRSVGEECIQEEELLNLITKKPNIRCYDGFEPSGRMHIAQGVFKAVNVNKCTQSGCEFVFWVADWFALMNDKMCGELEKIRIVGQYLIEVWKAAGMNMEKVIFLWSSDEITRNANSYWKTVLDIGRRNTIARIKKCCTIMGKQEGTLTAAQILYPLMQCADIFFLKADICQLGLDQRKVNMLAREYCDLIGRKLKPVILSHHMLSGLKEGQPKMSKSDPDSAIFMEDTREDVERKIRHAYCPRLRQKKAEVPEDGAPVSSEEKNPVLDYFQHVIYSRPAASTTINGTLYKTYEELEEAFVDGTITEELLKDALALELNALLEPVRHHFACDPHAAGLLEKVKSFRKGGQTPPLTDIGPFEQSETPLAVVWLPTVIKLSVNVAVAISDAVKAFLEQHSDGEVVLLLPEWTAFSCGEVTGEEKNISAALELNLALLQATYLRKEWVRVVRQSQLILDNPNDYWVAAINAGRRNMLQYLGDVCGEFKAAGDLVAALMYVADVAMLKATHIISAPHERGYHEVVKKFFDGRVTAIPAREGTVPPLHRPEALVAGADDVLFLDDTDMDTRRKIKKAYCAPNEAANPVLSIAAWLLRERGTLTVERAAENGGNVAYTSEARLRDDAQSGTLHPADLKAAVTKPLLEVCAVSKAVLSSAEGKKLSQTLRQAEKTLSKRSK
# [8] = target: T4, Tyrosyl-tRNA synthetase, putative (Trypanosoma cruzi (strain CL Brener)); assay: Trypanosoma cruzi tyrosyl tRNA synthetase (TcYRS) SOP; type: functional; conditions: 30 µM
# [9] = target: Chromo domain-containing protein 1 (Saccharomyces cerevisiae (strain ATCC 204508 / S288c) (Baker's yeast)) (UniProt P32657); assay: ScCHD-1 Enzyme Inhibition Assay; type: functional; conditions: 30 µM; note: in the data most compounds retested in dose-response had high values
# Chromo domain-containing protein 1 (Saccharomyces cerevisiae (strain ATCC 204508 / S288c) (Baker's yeast)), sequence (P32657 whole entry, the tested form may be a part): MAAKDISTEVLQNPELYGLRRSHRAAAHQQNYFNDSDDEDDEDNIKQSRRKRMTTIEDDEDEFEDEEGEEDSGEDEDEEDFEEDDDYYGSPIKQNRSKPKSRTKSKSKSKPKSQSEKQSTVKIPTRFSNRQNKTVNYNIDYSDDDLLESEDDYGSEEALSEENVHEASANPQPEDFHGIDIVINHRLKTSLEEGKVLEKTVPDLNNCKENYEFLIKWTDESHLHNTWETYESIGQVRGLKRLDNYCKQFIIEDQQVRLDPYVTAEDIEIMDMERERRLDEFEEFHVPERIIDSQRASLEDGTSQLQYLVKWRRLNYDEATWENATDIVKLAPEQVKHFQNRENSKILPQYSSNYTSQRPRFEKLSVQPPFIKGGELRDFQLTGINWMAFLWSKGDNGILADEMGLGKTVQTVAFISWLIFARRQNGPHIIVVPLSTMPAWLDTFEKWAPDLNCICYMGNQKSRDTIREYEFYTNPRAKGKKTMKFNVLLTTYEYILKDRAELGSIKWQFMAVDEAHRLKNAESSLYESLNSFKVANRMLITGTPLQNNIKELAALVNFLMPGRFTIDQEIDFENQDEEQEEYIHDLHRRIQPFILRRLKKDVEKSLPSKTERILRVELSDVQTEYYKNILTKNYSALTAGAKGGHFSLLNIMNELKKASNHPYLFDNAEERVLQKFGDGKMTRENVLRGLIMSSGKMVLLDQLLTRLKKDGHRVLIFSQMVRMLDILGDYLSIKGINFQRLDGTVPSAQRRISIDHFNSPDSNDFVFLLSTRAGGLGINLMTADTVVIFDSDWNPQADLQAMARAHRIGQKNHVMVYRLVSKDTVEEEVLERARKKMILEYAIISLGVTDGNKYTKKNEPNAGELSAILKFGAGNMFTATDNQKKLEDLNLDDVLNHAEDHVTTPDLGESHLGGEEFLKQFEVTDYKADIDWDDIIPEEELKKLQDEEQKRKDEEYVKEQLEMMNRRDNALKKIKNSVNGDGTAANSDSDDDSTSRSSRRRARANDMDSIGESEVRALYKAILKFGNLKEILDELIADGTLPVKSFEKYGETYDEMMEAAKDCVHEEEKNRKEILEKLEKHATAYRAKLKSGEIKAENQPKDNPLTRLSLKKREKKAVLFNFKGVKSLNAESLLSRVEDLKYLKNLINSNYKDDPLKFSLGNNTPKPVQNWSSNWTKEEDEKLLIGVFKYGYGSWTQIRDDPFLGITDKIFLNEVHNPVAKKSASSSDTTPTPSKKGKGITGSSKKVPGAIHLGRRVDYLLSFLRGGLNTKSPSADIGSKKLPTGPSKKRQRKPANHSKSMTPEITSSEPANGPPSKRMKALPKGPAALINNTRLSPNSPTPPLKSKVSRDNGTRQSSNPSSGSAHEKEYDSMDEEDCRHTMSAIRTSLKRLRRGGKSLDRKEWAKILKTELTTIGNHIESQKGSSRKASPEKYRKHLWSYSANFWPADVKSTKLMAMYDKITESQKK
# Sialic acid-binding Ig-like lectin 9 (Homo sapiens), sequence (Q9Y336 whole entry): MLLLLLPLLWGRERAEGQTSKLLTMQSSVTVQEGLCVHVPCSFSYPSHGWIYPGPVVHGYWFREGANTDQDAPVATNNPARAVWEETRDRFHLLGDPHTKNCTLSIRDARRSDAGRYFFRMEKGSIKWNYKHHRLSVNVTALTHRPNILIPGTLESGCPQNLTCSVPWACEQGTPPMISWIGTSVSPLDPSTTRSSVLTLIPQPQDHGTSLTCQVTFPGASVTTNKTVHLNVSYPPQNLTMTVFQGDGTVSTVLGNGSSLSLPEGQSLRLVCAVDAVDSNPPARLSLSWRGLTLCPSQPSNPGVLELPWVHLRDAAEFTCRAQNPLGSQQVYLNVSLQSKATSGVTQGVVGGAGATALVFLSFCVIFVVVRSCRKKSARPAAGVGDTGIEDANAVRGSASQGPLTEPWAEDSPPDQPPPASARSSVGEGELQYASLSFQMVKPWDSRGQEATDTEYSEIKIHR
# Protein translocase subunit SecA (Escherichia coli (strain K12)), sequence (P10408 whole entry): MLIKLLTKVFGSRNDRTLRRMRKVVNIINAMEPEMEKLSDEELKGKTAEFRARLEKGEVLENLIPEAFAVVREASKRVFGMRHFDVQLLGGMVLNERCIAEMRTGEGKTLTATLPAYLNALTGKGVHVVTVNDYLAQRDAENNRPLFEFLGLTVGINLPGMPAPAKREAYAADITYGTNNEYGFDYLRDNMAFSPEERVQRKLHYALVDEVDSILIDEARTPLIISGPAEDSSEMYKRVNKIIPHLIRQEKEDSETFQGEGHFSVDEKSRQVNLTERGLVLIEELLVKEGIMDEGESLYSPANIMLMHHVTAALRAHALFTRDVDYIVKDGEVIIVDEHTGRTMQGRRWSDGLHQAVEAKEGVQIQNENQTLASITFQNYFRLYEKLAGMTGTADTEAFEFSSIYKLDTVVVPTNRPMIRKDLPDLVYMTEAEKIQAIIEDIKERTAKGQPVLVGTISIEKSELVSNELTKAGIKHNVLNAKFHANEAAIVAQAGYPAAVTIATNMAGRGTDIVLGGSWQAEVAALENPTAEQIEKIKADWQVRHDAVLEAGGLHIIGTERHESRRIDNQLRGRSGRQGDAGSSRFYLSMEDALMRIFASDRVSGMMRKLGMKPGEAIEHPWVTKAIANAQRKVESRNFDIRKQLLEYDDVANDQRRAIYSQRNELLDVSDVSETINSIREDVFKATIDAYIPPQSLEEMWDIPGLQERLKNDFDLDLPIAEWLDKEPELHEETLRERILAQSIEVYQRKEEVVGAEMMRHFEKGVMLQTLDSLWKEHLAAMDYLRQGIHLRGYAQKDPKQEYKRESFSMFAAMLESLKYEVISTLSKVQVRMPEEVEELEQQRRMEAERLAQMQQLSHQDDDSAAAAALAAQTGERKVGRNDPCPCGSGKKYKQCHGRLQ
smiles,measurement,setting,value
CC(C)c1nc2n(n1)CC(NCc1nnnn1C1CC1)CC2 (stereo not drawn),Percent Effect,[1],-2.7%
same,Percent Effect,[2],32.4%
same,Percent Effect,[3],-23.1%
same,Percent Effect,[4],6.96%
same,Percent Effect,Trypanosoma cruzi,3.87%
same,Percent Effect,[5],-15.6%
same,Percent Effect,[6],7.39%
same,Percent Effect,Homo sapiens,9.98%
same,Percent Effect,[7],4.43%
same,Percent Effect,[8],18.5%
same,Percent Effect,[9],-10.6%
CCn1nccc1CNC(=O)C1CCCC1,Percent Effect,[1],0.221%
same,Percent Effect,[2],10.4%
same,Percent Effect,[3],2.62%
same,Percent Effect,[4],4.33%
same,Percent Effect,Trypanosoma cruzi,-7.38%
same,Percent Effect,[5],1.38%
same,Percent Effect,[6],9.65%
same,Percent Effect,Homo sapiens,-1.06%
same,Percent Effect,[7],5.38%
same,Percent Effect,[8],16.1%
same,Percent Effect,[9],-0.569%
CS(=O)(=O)N1CCOCC2(CN(Cc3ccco3)CCO2)C1 (stereo not drawn),Percent Effect,[1],-1.05%
same,Percent Effect,[2],5.48%
same,Percent Effect,[3],3.7%
same,Percent Effect,[4],1.39%
same,Percent Effect,Trypanosoma cruzi,-1.19%
same,Percent Effect,[5],4.79%
same,Percent Effect,[6],5.39%
same,Percent Effect,Homo sapiens,1.38%
same,Percent Effect,[7],6.25%
same,Percent Effect,[8],11.1%
same,Percent Effect,[9],0.698%
COc1nc(C)c(C(=O)N(C)Cc2nc(-c3ccccn3)no2)s1,Percent Effect,[1],-2.52%
same,Percent Effect,[2],13.3%
same,Percent Effect,[3],-11.2%
same,Percent Effect,[4],4.23%
same,Percent Effect,Trypanosoma cruzi,4.97%
same,Percent Effect,[5],-3.65%
same,Percent Effect,[6],18.3%
same,Percent Effect,Homo sapiens,-0.294%
same,Percent Effect,[7],6.01%
same,Percent Effect,[8],13.6%
same,Percent Effect,[9],-0.207%
Cc1cc(C)n(CC2CN(CC(=O)Nc3c(C)n[nH]c3C)CCO2)n1 (stereo not drawn),Percent Effect,[1],-3.28%
same,Percent Effect,[2],15.6%
same,Percent Effect,[3],2.77%
same,Percent Effect,[4],0.0825%
same,Percent Effect,Trypanosoma cruzi,-8.61%
same,Percent Effect,[5],0%
same,Percent Effect,[6],10.5%
same,Percent Effect,Homo sapiens,24.1%
same,Percent Effect,[7],6.8%
same,Percent Effect,[8],12.2%
same,Percent Effect,[9],-3.32%
CCOc1ncccc1NC(=O)c1cc(C)c(C)s1,Percent Effect,[1],-7.94%
same,Percent Effect,[2],1.39%
same,Percent Effect,[3],3.33%
same,Percent Effect,[4],-1.86%
same,Percent Effect,Trypanosoma cruzi,-2.82%
same,Percent Effect,[5],-2.21%
same,Percent Effect,[6],11.1%
same,Percent Effect,Homo sapiens,11.6%
same,Percent Effect,[7],-3.16%
same,Percent Effect,[8],2.56%
same,Percent Effect,[9],-0.429%
COCCN1CCc2cc(C(=O)NCC3CC3)c(NC(C)C)nc2CC1,Percent Effect,[1],-2.06%
same,Percent Effect,[2],8%
same,Percent Effect,[3],4.16%
same,Percent Effect,[4],9.64%
same,Percent Effect,Trypanosoma cruzi,-1.74%
same,Percent Effect,[5],-27.8%
same,Percent Effect,[6],13.2%
same,Percent Effect,Homo sapiens,55.7%
same,Percent Effect,[7],1.04%
same,Percent Effect,[8],12.5%
same,Percent Effect,[9],-10.2%
CCOc1ccccc1CSc1nnc(CC2CCS(=O)(=O)C2)n1C (stereo not drawn),Percent Effect,[1],-2.9%
same,Percent Effect,[2],2.7%
same,Percent Effect,[3],-1.67%
same,Percent Effect,[4],1.02%
same,Percent Effect,Trypanosoma cruzi,-3.42%
same,Percent Effect,[5],1.74%
same,Percent Effect,[6],9.19%
same,Percent Effect,Homo sapiens,5.04%
same,Percent Effect,[7],3.23%
same,Percent Effect,[8],11.1%
same,Percent Effect,[9],-8.57%
